The values that follow come from PubChem BioAssay AID624483 (NMMLSC, 2012).

Molecules are shown by their SMILES. The campaign covered roughly 360,000 compounds. About 11,000 (3.1%) were called active. Not shown: some 2% with an inconclusive outcome. The entries come from a sample that favours actives as a whole. Unmarked numbers belong to inactive results. Cut-off read from the data, not from the text of the source: active = fluorescence intensity above about 16000; inconclusive = no clear call, values can overlap the other calls; inactive = below that.

A short description of this experiment: counter-screen for toxin protease inhibitors: compound fluorescence, primary screen, artefact control for toxin protease inhibitor project, biochemical, multiplex microsphere, HTS (AID 624483). The following applies: compound autofluorescence counterscreen, microsphere flow cytometry; stronger effect = higher value. A general note: A counterscreen serves to expose hits that act by an unwanted route or on another target.
For `Cc1c(NC(=O)c2coc(=O)c(Br)c2)c(=O)n(-c2ccccc2)n1C`, the fluorescence intensity was 2950.

Consider `CCCCNC(=O)C[C@@H]1C[C@@]2(C(=O)OCC)CCC=C2N(Cc2cccc3ccccc23)C1=O`, for which the fluorescence intensity is 5990.

As for `CCOC(=O)c1sc(NC(=O)c2sc(C)nc2C)nc1C`, the fluorescence intensity is 3060.

With `CCOc1ccc(C(=O)NC2CCN(CC(=O)NCc3cccs3)CC2)cc1`, the fluorescence intensity was 4320.

As for `O=C(c1cc(-c2ccncc2)nc2ccccc12)N1CCC2(CC1)OCCO2`, the fluorescence intensity is 23100 (active).

As to `O=C(COC(=O)c1ccc(F)c(S(=O)(=O)N2CCOCC2)c1)NCc1ccc2c(c1)OCO2`, the fluorescence intensity was 3750.

Consider `COc1ccc(Cl)cc1S(=O)(=O)Nc1cccc(C(=O)O)c1`, for which the fluorescence intensity is 22100 (active).

`COc1cccc(C(=O)NC(=O)Nc2nc(C)cc(C(F)(F)F)n2)c1`: the fluorescence intensity is 4900.

Take `CC1(C(=O)Nc2cccc3c2CCCC3)CCN1C(=O)CCc1ccc(Cl)cc1Cl` (stereo not drawn): the fluorescence intensity was 3570.

For the compound `CCS(=O)(=O)Nc1ccc(C2=NN(C(C)=O)C(c3cccs3)C2)cc1` (stereo not drawn), the fluorescence intensity is 2400.

For the compound `COc1ccc(NC(=S)N2N=CCC2c2ccccc2)cc1` (stereo not drawn), the fluorescence intensity is 22400 (active).

On to `CC(=O)Nc1ccc(NC(=O)CSCc2cnn(-c3ccccc3)c2-n2cccc2)cc1`, for which the fluorescence intensity is 21800 (active).

As to `COc1ccc(-c2cc(NC=O)c3ncc(-c4ccccc4)n3c2)cc1OC`, the fluorescence intensity is 4190.

For the compound `CC12CCC(=O)C=C1CCC1C2C(O)CC2(C)C1CCC2(O)C(O)CO` (stereo not drawn), the fluorescence intensity was 5610.

Consider `CC(=O)N(OCc1ccc(OC(C)C)c(Cl)c1)C(C)=O`, for which the fluorescence intensity is 4420.

Regarding `CC(C)(C)S(=O)(=O)N1Cc2cc(CO)cc(CCO)c2[C@H]1CCO`, the fluorescence intensity is 3670.

Take `COc1ccc(NC(=O)C2Cc3c(-c4ccc5c(c4)OCO5)ccnc3O2)cn1` (stereo not drawn): the fluorescence intensity is 2850.

With `COCCCNc1ccn2nc(-c3ccc(CC(C)C)cc3)cc2n1`, the fluorescence intensity is 3740.

Consider `CC1(C)Cc2ccccc2-c2nc(CN3CCOCC3)[nH]c(=O)c21`, for which the fluorescence intensity was 22300 (active).

`c1ccc2c(NC3C4CC5CC(C4)CC3C5)nc(N3CCOCC3)nc2c1` (stereo not drawn): the fluorescence intensity was 4640.

As to `Fc1cccc(Cc2c(-c3cccc(Cl)c3)nc3ccc(Br)cn23)c1`, the fluorescence intensity was 19700 (active).

`Cc1ccc(N=Cc2c(O)n(-c3nccs3)c(=O)c3ccccc23)c(C)c1`: the fluorescence intensity was 2410.

As for `COc1ccc(NC(=O)NCCN2CCN(c3ccc(C)cc3)CC2)c(Cl)c1`, the fluorescence intensity was 3770.

Take `O=C1c2ccccc2C(=O)N1CCCCCCN1C(=O)c2ccccc2C1=O`: the fluorescence intensity was 3880.

For the compound `Cc1noc(C)c1C(=O)NCCc1ccc(S(N)(=O)=O)cc1`, the fluorescence intensity is 4000.

For `Cc1ccc(-c2nc3c(Cl)cc(C(F)(F)F)cn3c2Cc2cccc(Cl)c2)cc1`, the fluorescence intensity was 5350.

Turning to `Cc1ccc(S(=O)(=O)C2(S(=O)(=O)c3ccc(C)cc3)CCCC2)cc1`, the fluorescence intensity is 6800.

Turning to `CC(C)NC(=O)C1(C)CCCCCN1C(=O)c1ccc(-c2ccccc2)cc1` (stereo not drawn), the fluorescence intensity was 3730.

`O=C1NC2(CCCCC2)N=C1c1ccccc1`: the fluorescence intensity is 24900 (active).

For the compound `O=P(c1cccs1)(c1cccs1)c1cccs1`, the fluorescence intensity is 22500 (active).

Consider `CCOCC(=O)NCc1ccc2c(c1)cc(C)n2C`, for which the fluorescence intensity is 4110.

On to `COCCNC(=O)c1ccc(S(=O)(=O)c2ccc(Cl)cc2)c(NC(C)=O)c1`, for which the fluorescence intensity was 3030.

Take `O=C(CSc1ncccn1)NC(=O)NCc1ccccc1`: the fluorescence intensity was 10500.

`NNc1nc2c(Cl)cccc2s1`: the fluorescence intensity is 6940.

In the case of `CC(C)Nc1ncnc2c1ncn2[C@H]1CN(Cc2ccncc2)C[C@@H](CO)O1`, the fluorescence intensity was 2910.

For the compound `O=C(O)C(c1cccs1)C1(O)CCCCC1` (stereo not drawn), the fluorescence intensity was 3860.

Take `O=C(c1noc2c1CCCC2)N1CCc2ccccc2C1`: the fluorescence intensity is 3010.

`CS(=O)(=O)N(CC(=O)Nc1ccc(F)cc1)C1CCCCC1`: the fluorescence intensity was 3860.

As to `CCOC(=O)C1=CN(Cc2ccc(Br)cc2)S(=O)(=O)N(C)C1C` (stereo not drawn), the fluorescence intensity is 2790.

On to `COc1cccc(NC(=O)N2CCCC2C(=O)NC2CCCCC2)c1` (stereo not drawn), for which the fluorescence intensity was 6160.

Regarding `COC(=O)c1ccc(NC(=O)CSc2nnc(C3CC3)n2C)cc1`, the fluorescence intensity was 5470.

On to `CCOC(=O)C1CCN(Cc2coc3ccc(Cl)cc3c2=O)CC1`, for which the fluorescence intensity was 20400 (active).

Regarding `CCOC(=O)c1c(-c2ccccc2)oc2ccc(OCC(=O)NN)cc12`, the fluorescence intensity is 3330.

For `C#CCOc1ccccc1/C=C1/C(=O)ON=C1C`, the fluorescence intensity was 4290.

On to `COCc1cccc(-c2csc(C(O)c3ccc(F)cc3)n2)c1` (stereo not drawn), for which the fluorescence intensity is 3440.

Consider `CCOc1cc(-c2nc3cc(C)ccn3c2NCC2CCCO2)ccc1O` (stereo not drawn), for which the fluorescence intensity is 4290.

Regarding `COc1ccc(COC[C@H](CC(C)C)N2CCN(C(=O)c3cccc(C(F)(F)F)c3)CCC2=O)cc1`, the fluorescence intensity is 4210.

In the case of `COc1ccc(CCNC2=CC(=O)CC(C)(C)C2)cc1`, the fluorescence intensity was 3550.

`c1ccc(-c2ccnc3nc(-n4cccc4)nn23)cc1`: the fluorescence intensity was 16400 (active).

Take `O=C(c1cccs1)N1CCCC(c2nc(-c3ccc(F)cc3)no2)C1` (stereo not drawn): the fluorescence intensity was 11100.

Consider `CCCCSc1nnc(-c2ccc(C)cc2)o1`, for which the fluorescence intensity is 11000.

On to `CC(NC(=O)CN(C)S(=O)(=O)c1ccc(F)cc1)C1CC2CCC1C2` (stereo not drawn), for which the fluorescence intensity is 3360.

Take `Clc1ccc(C=NC23CN4CN(CN(C4)C2)C3)cc1`: the fluorescence intensity is 3520.

Take `CCOc1ccc(C(C)=O)cc1COC(=O)CNC(=O)c1cccs1`: the fluorescence intensity is 6570.

For the compound `CC1=C(C(=O)OCC2CCCCC2)C(c2ccc(F)cc2)NC(=O)N1` (stereo not drawn), the fluorescence intensity is 3520.

For the compound `CCOC(=O)[C@H]1Nc2ccc(Cl)cc2[C@@H]2[C@H]1C1CC(c3ccccc31)N2C(=O)OCc1ccccc1` (stereo partly drawn), the fluorescence intensity is 4370.

As to `OC(c1ccc(Cl)cc1)c1ncc(-c2ccc(Cl)cc2)[nH]1` (stereo not drawn), the fluorescence intensity was 3850.

Take `O=C1c2ccccc2-c2ncnc3c(N4CCOCC4)cc(N4CCOCC4)c1c23`: the fluorescence intensity was 4380.
